Experimental data taken from PubChem BioAssay (NCATS).
Unmarked numbers belong to inactive results. Where a call stands in place of a potency, no number is given. Activity calls are given as the source filed them. Calls come from the whole dose curve; as a rule, active = well fitted inhibition curve with a large enough effect; inconclusive = small, poorly fitted or top-dose-only effect; inactive = flat fitted curve, though single readings scatter.

system: Nanoluciferase (engineered Oplophorus gracilirostris luciferase); experiment: Primary Nanoluciferase (NLuc) qHTS assay for identification of artifact compounds. (AID 1845222); details: NLuc-conditioned medium, Nano-Glo luminescence, 5 min; series mostly up to 54.1 µM
Procedure, shortened: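 Diluted conditioned medium from NLuc-expressing S16 cells treated with compounds for 15 min at room temperature, then Nano-Glo substrate added; luminescence read after 5 min. Percent inhibition versus no-enzyme and DMSO controls fitted to 4-parameter Hill equation.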

| Structure (SMILES) | Potency | activity, negative = inhibition |
| --- | --- | --- |
| COc1ccc(-c2ccc3c(N4CCOCC4C)nc(N4CCOCC4C)nc3n2)cc1CO (centres undefined) | inactive | – |
| O=C(NCCN1CCOCC1)c1cc2c(Oc3ccc(NC(=O)C4(C(=O)Nc5ccc(F)cc5)CC4)cc3)ccnc2[nH]1 | inactive | – |
| C=C[C@@]1(C)C=C2C(=O)C(O)=C3[C@](C)(C(=O)O)CC[C@@H]4C[C@]34[C@]2(O)C(=O)C1 | inactive | – |
| CCc1cccc(CC)c1-n1c(C=C(C)C)c(C(=O)N2CCNCC2)cc(-c2nc(-c3ccc(C(F)(F)F)cc3)cs2)c1=O | inactive | – |
| CCc1cc2c(cc1CC)CC(NCC(O)c1ccc(O)c3[nH]c(=O)ccc13)C2 (centres undefined) | inactive | – |
| COCC(=O)NC/C=C/c1ccc2ncnc(Nc3ccc(Oc4ccc(C)nc4)c(C)c3)c2c1 | inactive | – |
| O=C(c1c(F)ccc(NS(=O)(=O)N2CC[C@@H](F)C2)c1F)c1c[nH]c2ncc(-c3cnc(C4CC4)nc3)cc12 | inactive | – |
| CN1CCN(c2ccc(-c3cccc(CN4CCOCC4)c3)cc2NC(=O)c2c[nH]c(=O)cc2C(F)(F)F)CC1 | inactive | – |
| CCNC(=O)C#Cc1ccc2c(C(=Nc3ccc(CN(C)C)cc3)c3ccccc3)c(O)[nH]c2c1 | inactive | – |
| CC(CCC1(O)OC2CC3C4CC=C5C[C@@H](O[C@@H]6O[C@H](CO)[C@@H](O[C@@H]7O[C@@H](C)[C@H](O)[C@@H](O)[C@H]7O)[C@H](O)[C@H]6O[C@@H]6O[C@@H](C)[C@H](O)[C@@H](O)[C@H]6O)CC[C@]5(C)C4CC[C@]3(C)[C@@]2(O)[C@@H]1C)CO[C@@H]1O[C@H](CO)[C@@H](O)[C@H](O)[C@H]1O (some centres undefined) | – | 0% [at 11.6 µM] |
| CCCOc1ccc(CCc2nc3cc(-c4c(C)noc4C)ccc3n2CCN2CCOCC2)cc1 | inactive | – |
| CC(C)(O)C1Cc2c(ccc(C(=O)CCc3ccccc3)c2O)O1 (centres undefined) | inactive | – |
| O=C(N[C@H]1CCN(C(=O)c2cc(C(F)(F)F)cc(C(F)(F)F)c2)[C@H](Cc2ccc(Cl)cc2)C1)c1ccnc2ccccc12 | inactive | – |
| COc1cccc(CN(C(=O)CC(C)(C)C)[C@H]2C[C@H](C(=O)N3CCNCC3)N(Cc3ccc4c(c3)OCO4)C2)c1 | inactive | – |
| CC(C)Oc1ccc(-c2cnc3c(-c4ccnc5ccccc45)cnn3c2)cc1 | inactive | – |
| Fc1ccc(N2CCN(CCC3OCCc4ccccc43)CC2)cc1 (centres undefined) | inactive | – |
| O=C(NCC1(N2CCN(c3ccccc3)CC2)CCOCC1)c1cccnc1Sc1ccccc1 | inactive | – |

| Structure (SMILES) | Potency | activity, negative = inhibition |
| --- | --- | --- |
| CC(C)OC(=O)N1CCC(Oc2ncnc3c2cnn3-c2ccc(S(C)(=O)=O)cc2F)CC1 | inactive | – |
| O=C(N[C@@H]1CCCc2c1cnn2-c1ccc(F)cc1F)c1ccccn1 | inactive | – |
| CN(C)CCn1cc(-c2ccc(F)cc2)c(-n2cccc2)n1 | inactive | – |
| CC1(C)CC[C@]2(C(=O)O[C@@H]3O[C@H](CO)[C@@H](O)[C@H](O)[C@H]3O)CC[C@]3(C)C(=CCC4[C@@]5(C)CC[C@H](O[C@@H]6O[C@H](C(=O)O)[C@H](O)[C@H](O)[C@H]6O)C(C)(C)C5CC[C@]43C)[C@@H]2C1 (some centres undefined) | inactive | – |
| C=C1C(=O)O[C@H]2C1CCC(C)=C1C(=O)C=C(C)[C@@]12O (some centres undefined) | inactive | – |
| O=C(Nc1ccc(Cl)cc1)C1CCCN(C(=O)c2cccc(-c3ccco3)c2)C1 (centres undefined) | inactive | – |
| CC1=CC2/C=C(\C)CCC(O)C/C=C/C(=O)OC23C(=O)NC(CC(C)C)C3C1C (centres undefined) | inactive | – |
| Cc1[nH]c2ccccc2c1CCNC(=O)c1cccs1 | inactive | – |
| C/C=C(\C)C(=O)OC1C[C@@]2(COC(C)=O)O[C@H]2/C=C\[C@@]2(C)O[C@@H]2[C@H]2OC(=O)C(COC(C)=O)=C12 (some centres undefined) | inactive | – |
| CCC(C)c1ccc(NC(=O)Cn2cnc3c2c(=O)n(C)c(=O)n3C)cc1 (centres undefined) | inactive | – |
| C=C1C(=O)O[C@@H]2/C=C(/C)[C@@H](OC(C)=O)C/C=C(\C)C[C@@H](OC(=O)/C(=C/CO)CO)[C@@H]12 | inactive | – |
| CCN(Cc1ccccc1)C(=O)Cn1c(=O)n(C)c2cnc(-c3ccccc3)nc21 | inactive | – |
| Cc1cc2sc(NC(=O)Cc3ccccc3)nc2cc1Cl | inactive | – |
| O=C(C1CCCCC1)N(CCN1CCN(c2ccccc2O)CC1)c1ccccn1 | inactive | – |
| COc1cc(C#N)ccc1S(=O)(=O)Nc1ccc2c(c1)cc(C)c(=O)n2C | inactive | – |
| COc1cc(N2CCC(O)CC2)ccc1Nc1nc(Nc2ccccc2S(=O)(=O)C(C)C)c2[nH]cnc2n1 | inactive | – |
| Cc1nc(NC(=O)N2CCC[C@H]2C(N)=O)sc1-c1ccnc(C(C)(C)C(F)(F)F)c1 | inactive | – |
